# According to PubChem BioAssay (EPA / NIEHS):
# Active and inactive are the calls of the source. The calls were made as follows: active = hit-call score of the fitted dose curve at least 0.9, where 1 is the maximum; inactive = score below 0.9.
# Legend:
# [1] = ATG_CRE_CIS: Attagene CIS-FACTORIAL HepG2 Assay for human cAMP Responsive Element (CRE) binding protein 3 (AID 2282926); conditions: HepG2 CRE cis-reporter, Attagene multiplexed mRNA; actives raise or lower the signal
# Method in brief: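 Human liver HepG2, transient MRTU transfection, 24 h compound exposure. Total RNA → oligo(dT) RT → PCR → 6-FAM primer extension → HpaI cut → CE. Activity called both directions vs DMSO.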
# [2] = target: CCAAT/enhancer-binding protein beta (Homo sapiens) (UniProt P17676); experiment: ATG_C_EBP_CIS: Attagene CIS-FACTORIAL HepG2 Assay for human CCAAT/Enhancer Binding Protein (C/EBP) beta (AID 2282927); conditions: HepG2 Attagene cis-factorial transcription factor reporter; actives raise or lower the signal
# Method in brief: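 Endogenous transcription factor activity in human liver HepG2 cells is inferred from induction of a CEBPB-linked reporter mRNA. Exposure lasts 24 h; activity is fitted in both directions relative to DMSO.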
# [3] = ATG_CMV_CIS: Attagene CIS-FACTORIAL HepG2 Assay for human CMV (Internal Marker) (AID 2282928); conditions: HepG2 CMV promoter reporter, transcription factor profiling; actives raise or lower the signal;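 also: endpoint acts as a background internal control marker rather than a target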
# Method in brief: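 After transient transfection of HepG2 with reporter transcription units driven by cis-regulatory promoters, cells receive test chemical for 24 h. Labeled reporter amplicons, digested with HpaI, are sized and quantified by capillary electrophoresis against DMSO.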
# [4] = ATG_DR4_LXR_CIS: Attagene CIS-FACTORIAL HepG2 Assay for human Liver X Receptor (LXR), DR4 submotif (AID 2282929); conditions: HepG2 Attagene DR4 cis-reporter, mRNA transcription; actives raise or lower the signal
# Method in brief: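 HepG2, transient MRTU transfection, cis-element (DR4) promoter; 24 h compound exposure; total RNA → oligo(dT) RT → PCR → 6-FAM primer extension → HpaI cut → CE. Gain/loss vs DMSO, bidirectional fit.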
# [5] = target: Aryl hydrocarbon receptor (Homo sapiens) (UniProt P35869); experiment: ATG_Ahr_CIS: Attagene CIS-FACTORIAL HepG2 Assay for human Aryl Hydrocarbon Receptor (Ahr) (AID 2282930); conditions: HepG2 AhR cis-factorial reporter transcription; actives raise or lower the signal
# Method in brief: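 Transient MRTU transfection of HepG2 → 24 h compound exposure → total RNA, oligo(dT) RT → PCR, 6-FAM extension, HpaI cut → CE fluorescence. DMSO = baseline; bidirectional curve fit.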
# [6] = ATG_AP_2_CIS: Attagene CIS-FACTORIAL HepG2 Assay for human Activator Protein 2 (AP-2) (AID 2282932); conditions: HepG2 AP-2 cis-reporter, Attagene transcription factor profiling; actives raise or lower the signal
# Method in brief: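 HepG2, transient MRTU transfection, cis-regulated reporters; 24 h compound exposure; RNA isolated, RT-PCR, 6-FAM labelling, HpaI digest, CE fluorescence. DMSO = negative control/baseline, bidirectional fit.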
# [7] = ATG_BRE_CIS: Attagene CIS-FACTORIAL HepG2 Assay for human Bone Morphogenetic Protein (BMP) Response Element (BRE) (AID 2282933); conditions: HepG2 BMP response element reporter, Attagene transcription factor profiling; actives raise or lower the signal
# Method in brief: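 Read-out: reporter mRNA induction quantified by RT-PCR and capillary electrophoresis after 24 h chemical exposure of transfected HepG2 cells. Endogenous factor activity on the BMP response element; gain or loss fitted against DMSO baseline.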
# [8] = target: Retinoic acid receptor alpha (Homo sapiens) (UniProt P10276); experiment: ATG_DR5_RAR_CIS: Attagene CIS-FACTORIAL HepG2 Assay for human Retinoic Acid Receptor Alpha (RARE), DR5 submotif (AID 2282934); conditions: HepG2 Attagene cis-factorial RARE DR5 reporter, mRNA; actives raise or lower the signal;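 as to AC50: reporter responds to endogenous RAR alpha beta and gamma in HepG2 not RARA alone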
# Method in brief: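 Transient MRTU transfection of HepG2; 24 h compound treatment; TriZol RNA, oligo(dT) RT, PCR, FAM labelling, capillary electrophoresis. Bidirectional fit vs DMSO. Endogenous TF activity at DR5 RARE.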
# [9] = target: Transcription factor E2F1 (Homo sapiens) (UniProt Q01094); experiment: ATG_E2F_CIS: Attagene CIS-FACTORIAL HepG2 Assay for human E2F Transcription Factor 1 (AID 2282935); conditions: HepG2 Attagene cis-reporter, E2F reporter RNA transcripts; actives raise or lower the signal
# Method in brief: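 Cis-element reporter mRNA induction in transiently transfected HepG2, 24 h exposure. Activity fitted in both directions relative to DMSO negative control.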
# [10] = ATG_AP_1_CIS: Attagene CIS-FACTORIAL HepG2 Assay for human Activator Protein 1 (AP-1) (AID 2282931); conditions: HepG2 Attagene cis-factorial AP-1 reporter mRNA; actives raise or lower the signal
# Method in brief: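 Transient MRTU transfection of HepG2 → 24 h chemical treatment → RNA isolation, RT-PCR, 6-FAM labelling, HpaI digest → capillary electrophoresis. Fit: bidirectional, DMSO negative control.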
# Sequence of Transcription factor E2F1 (Homo sapiens) (Q01094 whole entry, looked up): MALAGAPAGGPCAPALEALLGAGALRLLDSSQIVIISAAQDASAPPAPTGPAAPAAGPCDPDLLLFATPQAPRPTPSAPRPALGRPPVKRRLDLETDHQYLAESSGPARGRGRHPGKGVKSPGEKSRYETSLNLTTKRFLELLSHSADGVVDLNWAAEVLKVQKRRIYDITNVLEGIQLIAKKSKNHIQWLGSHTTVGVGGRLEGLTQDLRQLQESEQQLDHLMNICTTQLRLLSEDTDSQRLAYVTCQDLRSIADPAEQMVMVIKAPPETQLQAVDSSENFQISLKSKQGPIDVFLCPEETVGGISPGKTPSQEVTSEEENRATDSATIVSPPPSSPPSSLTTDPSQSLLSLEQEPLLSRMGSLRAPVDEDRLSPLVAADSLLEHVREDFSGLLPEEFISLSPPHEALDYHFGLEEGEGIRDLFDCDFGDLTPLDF
# Sequence of Aryl hydrocarbon receptor (Homo sapiens) (P35869 whole entry, looked up): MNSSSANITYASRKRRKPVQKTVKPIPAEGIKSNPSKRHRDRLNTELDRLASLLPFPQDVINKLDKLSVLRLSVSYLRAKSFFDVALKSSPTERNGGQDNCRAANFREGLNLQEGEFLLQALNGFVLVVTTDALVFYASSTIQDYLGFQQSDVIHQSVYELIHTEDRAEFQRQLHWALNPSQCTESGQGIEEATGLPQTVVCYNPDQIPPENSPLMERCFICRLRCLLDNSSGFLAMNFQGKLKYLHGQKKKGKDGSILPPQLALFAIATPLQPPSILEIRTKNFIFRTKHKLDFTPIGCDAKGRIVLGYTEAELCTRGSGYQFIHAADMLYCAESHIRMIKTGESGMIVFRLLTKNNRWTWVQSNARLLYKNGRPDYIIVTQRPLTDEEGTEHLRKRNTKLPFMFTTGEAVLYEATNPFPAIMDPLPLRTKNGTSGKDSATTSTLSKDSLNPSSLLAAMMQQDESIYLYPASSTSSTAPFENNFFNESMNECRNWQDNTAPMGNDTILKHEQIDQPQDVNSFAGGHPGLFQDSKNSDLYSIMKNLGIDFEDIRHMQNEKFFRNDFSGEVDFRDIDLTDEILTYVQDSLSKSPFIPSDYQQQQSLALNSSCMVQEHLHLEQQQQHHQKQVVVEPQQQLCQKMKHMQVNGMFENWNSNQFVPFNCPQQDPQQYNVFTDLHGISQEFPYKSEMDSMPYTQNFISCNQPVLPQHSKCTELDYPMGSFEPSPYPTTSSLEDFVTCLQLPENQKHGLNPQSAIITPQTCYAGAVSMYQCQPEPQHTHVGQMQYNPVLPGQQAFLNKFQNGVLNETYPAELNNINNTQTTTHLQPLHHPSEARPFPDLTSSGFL
# Sequence of CCAAT/enhancer-binding protein beta (Homo sapiens) (P17676 whole entry, looked up): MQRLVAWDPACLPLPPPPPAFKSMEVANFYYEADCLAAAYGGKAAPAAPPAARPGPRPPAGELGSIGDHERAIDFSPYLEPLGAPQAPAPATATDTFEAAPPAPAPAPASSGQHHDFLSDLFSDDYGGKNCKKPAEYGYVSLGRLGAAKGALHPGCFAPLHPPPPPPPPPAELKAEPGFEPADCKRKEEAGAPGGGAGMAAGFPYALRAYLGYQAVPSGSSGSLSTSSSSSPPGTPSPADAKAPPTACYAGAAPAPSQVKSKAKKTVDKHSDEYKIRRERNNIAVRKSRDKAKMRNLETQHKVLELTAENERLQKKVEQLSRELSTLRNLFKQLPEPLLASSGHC
# Sequence of Retinoic acid receptor alpha (Homo sapiens) (P10276 whole entry, looked up): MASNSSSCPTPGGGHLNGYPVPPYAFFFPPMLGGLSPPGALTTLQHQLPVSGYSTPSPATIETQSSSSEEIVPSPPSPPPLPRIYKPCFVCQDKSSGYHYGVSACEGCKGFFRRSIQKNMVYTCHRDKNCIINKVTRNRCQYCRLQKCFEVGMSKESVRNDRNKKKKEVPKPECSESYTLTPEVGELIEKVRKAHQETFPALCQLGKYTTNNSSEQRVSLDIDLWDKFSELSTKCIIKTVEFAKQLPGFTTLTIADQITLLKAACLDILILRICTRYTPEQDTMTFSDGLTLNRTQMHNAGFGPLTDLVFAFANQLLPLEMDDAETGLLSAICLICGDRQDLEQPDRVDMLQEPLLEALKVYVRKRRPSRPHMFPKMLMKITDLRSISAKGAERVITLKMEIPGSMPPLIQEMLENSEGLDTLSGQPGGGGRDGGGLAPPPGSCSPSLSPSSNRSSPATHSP
compound,measurement,setting,value
CSc1c(Cl)c(Cl)c(Cl)c(Cl)c1Cl,AC50,[1],169 µM (active)
same,outcome,[2],inactive
same,AC50,[3],26.3 µM (active)
same,AC50,[4],32 µM (active)
same,outcome,[5],inactive
same,outcome,[6],inactive
same,outcome,[7],inactive
same,outcome,[8],inactive
same,outcome,[9],inactive
CCOC(=O)C1OC1c1ccccc1 (stereo unspecified),outcome,[1],inactive
same,outcome,[2],inactive
same,AC50,[3],38.6 µM (active)
same,AC50,[4],37.6 µM (active)
same,AC50,[5],11.5 µM (active)
same,outcome,[6],inactive
same,outcome,[7],inactive
same,AC50,[8],49.9 µM (active)
same,outcome,[9],inactive
Oc1ccc2cc(SSc3ccc4cc(O)ccc4c3)ccc2c1,AC50,[1],62 µM (active)
same,AC50,[2],131 µM (active)
same,AC50,[3],26 µM (active)
same,outcome,[4],inactive
same,outcome,[5],inactive
same,outcome,[6],inactive
same,AC50,[7],57 µM (active)
same,outcome,[8],inactive
same,outcome,[9],inactive
CCCN(CCC)S(=O)(=O)c1ccc(C(=O)O)cc1,outcome,[1],inactive
same,outcome,[2],inactive
same,outcome,[3],inactive
same,outcome,[4],inactive
same,outcome,[5],inactive
same,outcome,[6],inactive
same,outcome,[7],inactive
same,outcome,[8],inactive
same,outcome,[9],inactive
Oc1c(Cl)cc(Cl)c(Cl)c1Cc1c(O)c(Cl)cc(Cl)c1Cl,outcome,[1],inactive
same,AC50,[2],0.561 µM (active)
same,AC50,[3],11.1 µM (active)
same,outcome,[4],inactive
same,AC50,[5],5.86 µM (active)
same,AC50,[6],1.98 µM (active)
same,AC50,[7],5.37 µM (active)
same,AC50,[8],0.527 µM (active)
same,outcome,[9],inactive
CS(=O)(=O)OCCCCOS(C)(=O)=O,outcome,[1],inactive
same,outcome,[2],inactive
same,outcome,[3],inactive
same,outcome,[4],inactive
same,AC50,[5],63.6 µM (active)
same,outcome,[6],inactive
same,outcome,[7],inactive
same,outcome,[8],inactive
same,outcome,[9],inactive
COc1cccc(OC)c1O,outcome,[1],inactive
same,outcome,[2],inactive
same,outcome,[3],inactive
same,outcome,[4],inactive
same,outcome,[5],inactive
same,outcome,[6],inactive
same,outcome,[7],inactive
same,outcome,[8],inactive
same,outcome,[9],inactive
CCCCCC(C=O)=Cc1ccccc1,outcome,[1],inactive
same,outcome,[2],inactive
same,outcome,[3],inactive
same,outcome,[4],inactive
same,outcome,[5],inactive
same,outcome,[6],inactive
same,outcome,[7],inactive
same,outcome,[8],inactive
same,outcome,[9],inactive
C=CC(=O)OCCC#N,outcome,[1],inactive
same,outcome,[2],inactive
same,AC50,[3],100 µM (active)
same,AC50,[4],40.5 µM (active)
same,outcome,[5],inactive
same,AC50,[6],21.6 µM (active)
same,AC50,[7],26.7 µM (active)
same,outcome,[8],inactive
same,outcome,[9],inactive
CCCCCCCC(=O)OCCCCCC,outcome,[1],inactive
same,outcome,[2],inactive
same,outcome,[3],inactive
same,outcome,[4],inactive
same,outcome,[5],inactive
same,outcome,[6],inactive
same,outcome,[7],inactive
same,outcome,[9],inactive
C=CCOC(=O)CCCCCC,outcome,[1],inactive
same,outcome,[2],inactive
same,outcome,[3],inactive
same,outcome,[4],inactive
same,outcome,[5],inactive
same,outcome,[6],inactive
same,outcome,[8],inactive
same,outcome,[9],inactive
CCCCCCCC(=O)OCC(O)CO (stereo unspecified),outcome,[1],inactive
same,outcome,[2],inactive
same,outcome,[3],inactive
same,outcome,[4],inactive
same,outcome,[5],inactive
same,outcome,[6],inactive
same,outcome,[7],inactive
same,outcome,[8],inactive
same,outcome,[9],inactive
O=C(Nc1ccc2c(O)c(N=Nc3ccc(N=Nc4ccc(S(=O)(=O)O)cc4)cc3)c(S(=O)(=O)O)cc2c1)c1ccccc1,outcome,[1],inactive
same,outcome,[2],inactive
same,outcome,[3],inactive
same,outcome,[4],inactive
same,outcome,[5],inactive
same,outcome,[6],inactive
same,AC50,[7],66.8 µM (active)
same,outcome,[9],inactive
O=CCc1ccccc1,outcome,[1],inactive
same,outcome,[2],inactive
same,outcome,[3],inactive
same,outcome,[4],inactive
same,outcome,[5],inactive
same,outcome,[6],inactive
same,outcome,[7],inactive
same,outcome,[8],inactive
same,outcome,[9],inactive
COCCOCCOCCO,outcome,[1],inactive
same,outcome,[2],inactive
same,outcome,[3],inactive
same,outcome,[4],inactive
same,outcome,[5],inactive
same,outcome,[6],inactive
same,outcome,[7],inactive
same,outcome,[8],inactive
same,outcome,[9],inactive
OCc1ccc(Cl)cc1Cl,outcome,[1],inactive
same,outcome,[2],inactive
same,outcome,[3],inactive
same,outcome,[4],inactive
same,outcome,[5],inactive
same,outcome,[6],inactive
same,outcome,[7],inactive
same,outcome,[8],inactive
same,outcome,[9],inactive
CCCCCCCCCCCCCCCC(=O)OC/C=C(C)/C=C/C=C(C)/C=C/C1=C(C)CCCC1(C)C,outcome,[1],inactive
same,outcome,[2],inactive
same,outcome,[3],inactive
same,outcome,[4],inactive
same,outcome,[5],inactive
same,outcome,[6],inactive
same,outcome,[8],inactive
same,outcome,[9],inactive
C=Cc1ccc(C(C)(C)C)cc1,outcome,[1],inactive
same,outcome,[2],inactive
same,outcome,[3],inactive
same,outcome,[4],inactive
same,outcome,[5],inactive
same,outcome,[10],inactive
same,outcome,[6],inactive
same,AC50,[8],76.1 µM (active)
same,outcome,[9],inactive
CCCCCCOC(=O)CCC,outcome,[1],inactive
same,outcome,[2],inactive
same,outcome,[3],inactive
same,outcome,[4],inactive
same,outcome,[5],inactive
same,outcome,[6],inactive
same,outcome,[8],inactive
same,outcome,[9],inactive
